In the supplement of paper PMC12494721:
Structures can show the parent of a compound that is named as a salt.

Columns and labels:
Conditions in all cases: 20 µM; incubation time: 27 h, anaerobic, 37 °C;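 for the amine columns active = adjusted P below 0.05 in both replicates with a change the same way and a mean fold change under 0.8 or over 1.25; inactive = the rest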
[1] = tested on: Clostridium sporogenes DSM 1664; assay: growth (OD595) fold change vs plate DMSO controls (fold change (ratio)); higher = more growth
In short: (§1)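 Absorbance at 595 nm was read after shaking the anaerobic mGAM cultures, which had grown in 96-well plates for 27 h at 37 °C. After blank subtraction and background correction against 20 µM compound solutions in water, a calibration factor of 5 gave OD values. Growth is the fold change against the median of the plate's DMSO controls. Values are the mean of 2 biological replicates, with fold changes above 1.5 set to NA.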

Escherichia coli IAI1 [2] = assay: as above
In short: as §1

[3] = tested on: Klebsiella aerogenes DSM 30053; assay: as above
In short: as §1

[4] = tested on: Ruminococcus gnavus DSM 108212; assay: as above
In short: as §1

[5] = tested on: Klebsiella aerogenes DSM 30053; assay: fold change of Histamine concentration vs plate DMSO controls (fold change (ratio)); higher = more amine produced, active = hit call of the paper (significant change in both replicates, either direction)
In short: (§2)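 Using LC–triple-quadrupole MS with dynamic MRM, amines were quantified against external calibration curves and corrected for drift within each batch. Samples were whole anaerobic mGAM cultures of four gut strains, grown 27 h at 37 °C from OD 0.1 before 1:1 dilution, extracted with cold acetonitrile/methanol containing 0.1% formic acid and centrifuged. Compounds were present at 20 µM final (sweeteners at 50 µM final). The numbers are fold changes versus plate DMSO controls, each the mean of 2 biological replicates.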

[6] = tested on: Clostridium sporogenes DSM 1664; assay: fold change of Tryptamine concentration vs plate DMSO controls (fold change (ratio)); higher = more amine produced, active = hit call of the paper (significant change in both replicates, either direction)
In short: as §2

[7] = tested on: Ruminococcus gnavus DSM 108212; assay: as above
In short: as §2

Escherichia coli IAI1 [8] = assay: fold change of Putrescine concentration vs plate DMSO controls (fold change (ratio)); higher = more amine produced, active = hit call of the paper (significant change in both replicates, either direction)
In short: as §2

[9] = tested on: Klebsiella aerogenes DSM 30053; assay: as above
In short: as §2

Escherichia coli IAI1 [10] = assay: fold change of Cadaverine concentration vs plate DMSO controls (fold change (ratio)); higher = more amine produced, active = hit call of the paper (significant change in both replicates, either direction)
In short: as §2

[11] = tested on: Klebsiella aerogenes DSM 30053; assay: as above
In short: as §2

[12] = tested on: Ruminococcus gnavus DSM 108212; assay: fold change of 2-Phenylethylamine concentration vs plate DMSO controls (fold change (ratio)); higher = more amine produced, active = hit call of the paper (significant change in both replicates, either direction)
In short: as §2

Compound | growth [1] | growth (Escherichia coli IAI1 [2]) | growth [3] | growth [4] | fold change of Histamine concentration [5] | fold change of Tryptamine concentration [6] | fold change of Tryptamine concentration [7] | fold change of Putrescine concentration (Escherichia coli IAI1 [8]) | fold change of Putrescine concentration [9] | fold change of Cadaverine concentration (Escherichia coli IAI1 [10]) | fold change of Cadaverine concentration [11] | fold change of 2-Phenylethylamine concentration [12]
CNC(C)(C)Cc1ccccc1 [Mephentermine hemisulfate] | 1.05 | 0.976 | 0.99 | 0.991 | 0.952 (inactive) | 1.04 (inactive) | 1.24 (inactive) | 1.03 (inactive) | 0.952 (inactive) | 0.943 (inactive) | 1.01 (inactive) | 1.38 (inactive)
CCCN(CCC)N=O [NDPA (N-nitrosodipropylamine)] | 0.977 | 0.974 | 0.99 | 0.958 | 1.01 (inactive) | 1.03 (inactive) | 1.06 (inactive) | 0.969 (inactive) | 0.982 (inactive) | 0.874 (inactive) | 1.01 (inactive) | 1.07 (inactive)
CC(C)(C)NCC(O)c1ccccc1Cl (centres undefined) [Tulobuterol hydrochloride] | 1.21 | 1.07 | 1 | 0.927 | 1.04 (inactive) | 1.08 (inactive) | 0.664 (inactive) | 1.07 (inactive) | 1.01 (inactive) | 0.968 (inactive) | 0.99 (inactive) | 0.653 (inactive)
COc1ccc(CCN2CCC(Nc3nc4ccccc4n3Cc3ccc(F)cc3)CC2)cc1 [Astemizole] | 1.26 | 1.02 | 1.01 |  | 0.968 (inactive) | 1.02 (inactive) | 0.838 (inactive) | 1.01 (inactive) | 0.988 (inactive) | 1.05 (inactive) | 0.994 (inactive) | 0.796 (inactive)
C[C@H](N)[C@H](O)c1ccc(O)c(O)c1 [Levonordefrin] | 1.11 | 0.971 | 1 | 0.976 | 0.953 (inactive) | 1.04 (inactive) | 1.07 (inactive) | 0.904 (inactive) | 0.981 (inactive) | 0.962 (inactive) | 1.01 (inactive) | 1.14 (inactive)
